A selection: hits, their analogues and other compounds. The true share with any hit is near 3.8%.
Candida biofilm: kills Candida albicans biofilms | C. albicans biofilm + clotrimazole, Alamar Blue | AID 834 | 85,000 compounds, 0.14% hits | inhibition, % at 6 µM;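 active = inhibition above 20%; inactive = inhibition below 20%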;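 also: preformed 24 hr biofilms exposed to compound for 48 hr; 0% = biofilm without compound and 100% = blank killed by clotrimazole plus chlorhexidine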
ERa coact pot: enhances coactivator binding to human estrogen receptor alpha. AID 639. TR-FRET ERalpha-LBD/SRC-Cy5 coactivator binding, 2 h; 100 = basal binding, no effect. P03372. coactivator binding (% of control), % at 25.6 µM. 86,000 compounds, 1.3% hits; in the data active = activity above about 200%;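 also: binding measured in presence of low estradiol as agonist stimulus; 0% = peptide alone without receptor and 100% = receptor with peptide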
ERa coact inh: ER-alpha (human) coactivator binding inhibition | P03372 | TR-FRET ER-alpha LBD / SRC-1 peptide, estradiol-bound | inhibition, % at 25.6 µM | 86,000 compounds, 1.7% hits; in the data active = inhibition above about 50%;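 also: 0% = receptor plus peptide control and 100% = peptide only without receptor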
MT1-MMP txn act: activates MT1-MMP transcription | HT1080 MT1-MMP promoter luciferase reporter, luminescence, overnight; stronger effect = higher value | activation factor at 10 µM | 86,000 compounds, 0.16% hits | AID 750;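 active = activation factor of at least 2 for MT1-MMP transcription at 10 µM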
ERb SRC1 inh: ER-beta (human) coactivator binding inhibition. Q92731. TR-FRET ER-beta LBD / SRC1-Cy5 peptide binding; receptor agonist-loaded with 1 µM estradiol. inhibition, % at 25.6 µM. 86,000 compounds, 1.3% hits. AID 633;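 active = compounds whose percent inhibition of the receptor-coactivator binding signal exceeds about 50% in the single-dose screen, limit read from the data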;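 also: 0% = receptor plus peptide wells without compound and 100% = peptide-only wells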
Smad3 inh: blocks human Smad3 binding to FoxH1 peptide; P84022; TR-FRET Smad3/Dy647-FoxH1 peptide binding, europium anti-His; inhibition, % at 25 µM; 88,000 compounds, 0.29% hits; AID 630;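 active = compounds that reduce the energy-transfer binding signal between the protein and its labelled peptide by more than half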;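 also: 0% = Smad3 plus labelled peptide maximal FRET and 100% = peptide-only background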
Target sequence (P84022 whole entry, looked up): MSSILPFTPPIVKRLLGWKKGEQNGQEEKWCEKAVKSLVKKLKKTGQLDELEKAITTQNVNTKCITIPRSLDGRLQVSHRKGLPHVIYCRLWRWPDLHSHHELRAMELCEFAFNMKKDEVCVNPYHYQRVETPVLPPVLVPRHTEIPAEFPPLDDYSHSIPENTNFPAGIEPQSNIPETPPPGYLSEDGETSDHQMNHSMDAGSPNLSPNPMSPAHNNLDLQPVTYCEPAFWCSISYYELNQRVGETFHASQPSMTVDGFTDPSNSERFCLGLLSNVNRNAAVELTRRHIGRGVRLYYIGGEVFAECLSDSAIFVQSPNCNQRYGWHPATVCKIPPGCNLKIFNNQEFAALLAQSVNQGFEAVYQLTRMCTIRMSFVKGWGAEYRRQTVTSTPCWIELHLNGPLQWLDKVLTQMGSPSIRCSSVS
* = called active by the depositor; [ ] = remark or other dose.

How did COc1ccc(OC)c(NC(=O)c2cc(-c3ccc(C)cc3O)n[nH]2)c1 do in these assays?
Candida biofilm: 6.6; ERa coact pot: 120.0; ERa coact inh: 69.7*; MT1-MMP txn act: 1.1; ERb SRC1 inh: 40.5; Smad3 inh: -7.2

How did CSCC[C@@H](C(=O)O)N(C)C do in these assays?
Smad3 inh: 2.4

What do the screens show for `O=C(CSc1ncnc2c1oc1ccccc12)Nc1cccc(C(F)(F)F)c1`?
Candida biofilm: 9.7; ERa coact pot: 188.4; ERa coact inh: 23.9; MT1-MMP txn act: 1.1; ERb SRC1 inh: 18.7; Smad3 inh: 6.5

How did Cc1ccc(C)n1-c1sccc1C(=O)O do in these assays?
Candida biofilm: 0.6; ERa coact pot: 27.4; ERa coact inh: 71.3*[fluorescence artefact?]; MT1-MMP txn act: 1.3; ERb SRC1 inh: 60.0*; Smad3 inh: 1.7

How did CSc1ccccc1NC(=O)c1ccccc1N(Cc1ccccc1)S(C)(=O)=O do in these assays?
Candida biofilm: 1.6; ERa coact pot: 106.7; ERa coact inh: -3.9; MT1-MMP txn act: 1.2; ERb SRC1 inh: 59.2*; Smad3 inh: -8.5

Results for COC(=O)c1ccc(CSc2ncnc3c2oc2ccccc23)o1 ?
Candida biofilm: 0.2; ERa coact pot: 233.8*[fluorescence artefact?]; ERa coact inh: 41.0; MT1-MMP txn act: 1; ERb SRC1 inh: 55.8*[fluorescence artefact?]; Smad3 inh: 62.0*[fluorescence artefact?]

How did COC(=O)c1ccc(Cl)c(NC(=O)NC2CCCCC2)c1 do in these assays?
Candida biofilm: 10.7; ERa coact pot: 244.2*[fluorescence artefact?]; ERa coact inh: 43.7; MT1-MMP txn act: 1.2; ERb SRC1 inh: 26.6; Smad3 inh: 4.6

What do the screens show for `CC(C)C1=C[C@@]23CC[C@@H]4[C@](C)(CCC[C@@]4(C)C(=O)O)[C@@H]2C[C@@H]1[C@H](C(=O)O)[C@@H]3C(=O)O`?
Smad3 inh: 86.8*

Results for OCCCSCCO ?
Smad3 inh: -0.4

What do the screens show for `OC[C@H](S)CS`?
Smad3 inh: 85.7*

Results for C[N+]1(C)CCO[C@](O)(c2ccccc2)C1 ?
Smad3 inh: 1.9

Results for COC(=O)[C@@]1(Cc2ccc(F)cc2)[C@H]2c3cc(C(=O)N(C)C)n(Cc4ccc(C(F)(F)F)nc4)c3C[C@H]2CN1C(=O)c1ccccc1 ?
MT1-MMP txn act: 1.2

Results for OCCCN=C1CCCCC1 ?
Smad3 inh: 10.9

How did O=C(CSc1nc(-c2ccc(F)cc2)cs1)NC(=O)NCc1ccco1 do in these assays?
Candida biofilm: 5.2; ERa coact pot: 72.6; ERa coact inh: 52.7*; MT1-MMP txn act: 1.1; ERb SRC1 inh: 41.6; Smad3 inh: 1.6

Results for O=C1c2ccccc2-c2onc3ccc(NCCCn4ccnc4)c1c23 ?
Candida biofilm: 7.4; ERa coact pot: 89.1; ERa coact inh: 69.9*[fluorescence artefact?]; ERb SRC1 inh: 27.0; Smad3 inh: 3.7

What do the screens show for `Cc1cc(=O)[nH]c(SCC(=O)NCc2ccco2)n1`?
Candida biofilm: 8.0; ERa coact pot: 56.2; ERa coact inh: 50.0; MT1-MMP txn act: 1.2; ERb SRC1 inh: 65.7*; Smad3 inh: 12.9

How did Cc1nnc(NC(=O)CSc2nnc3scc(-c4ccc(C)c(C)c4)n23)s1 do in these assays?
Candida biofilm: 2.9; ERa coact pot: 258.9*; ERa coact inh: -23.4; MT1-MMP txn act: 1.1; ERb SRC1 inh: -15.2; Smad3 inh: 0.2

Results for Cc1cc(C)cc(OCC(=O)Nc2ccc(N3CCCC3)cc2)c1 ?
Candida biofilm: 8.4; ERa coact pot: 2.6; ERa coact inh: 97.3*[fluorescence artefact?]; MT1-MMP txn act: 1.1; ERb SRC1 inh: 71.0*; Smad3 inh: 0.3

How did COc1cc2c(cc1NC(=O)C(C)OC(=O)C1CC(=O)N(Cc3ccco3)C1)oc1ccccc12 (configuration not stated) do in these assays?
Candida biofilm: 4.8; ERa coact pot: 107.4; ERa coact inh: 9.7; MT1-MMP txn act: 2.1*; ERb SRC1 inh: 12.5; Smad3 inh: -5.9

What do the screens show for `CN(C1CCCCC1)S(=O)(=O)c1ccccc1`?
Candida biofilm: 6.7; ERa coact pot: 110.4; ERa coact inh: 0.9; MT1-MMP txn act: 1.2; ERb SRC1 inh: -10.2; Smad3 inh: 8.8

How did COc1ccccc1S(=O)(=O)Cc1ccc(C(=O)N2CCCC2)o1 do in these assays?
Candida biofilm: 6.5; ERa coact pot: 208.4*; ERa coact inh: 6.9; MT1-MMP txn act: 1.1; ERb SRC1 inh: -12.5; Smad3 inh: 0.4

What do the screens show for `CCOC(=O)N1CCC(NC(=O)c2cccc3c2C(=O)N(c2ccc(OC)cc2)C3)CC1`?
Candida biofilm: 3.1; ERa coact pot: 57.3; ERa coact inh: 72.2*[fluorescence artefact?]; MT1-MMP txn act: 1; ERb SRC1 inh: 52.3*; Smad3 inh: 10.2

Results for CCC(C)(C)n1nnnc1C(c1ccccn1)N1CCN(c2cccc(OC)c2)CC1 (configuration not stated) ?
Candida biofilm: -2.1; ERa coact pot: 123.0; ERa coact inh: -5.1; MT1-MMP txn act: 1.1; ERb SRC1 inh: -8.4; Smad3 inh: -4.9

Results for CC(C)(C)NC(=O)/C=N/O ?
Candida biofilm: 4.6; ERa coact pot: 101.6; ERa coact inh: 3.1; MT1-MMP txn act: 1.1; ERb SRC1 inh: 98.6*[fluorescence artefact?]; Smad3 inh: -7.4

What do the screens show for `CN(CC(=O)O)CC(=O)O`?
Smad3 inh: -0.4

How did CCCCCC(=O)Nc1ccc2oc(-c3cccnc3)nc2c1 do in these assays?
Candida biofilm: 3.1; ERa coact pot: 112.0; ERa coact inh: -6.7; MT1-MMP txn act: 1.2; ERb SRC1 inh: -25.0; Smad3 inh: 10.7

How did COC(=O)[C@H]1C[C@@H]1[C@H](NC(=O)[C@@H]1CCCN1C(=O)OC(C)(C)C)c1ccccc1 do in these assays?
MT1-MMP txn act: 1.2

How did CC1CCN(CCCNC(=O)c2coc3nc4ccccc4nc23)CC1 do in these assays?
ERa coact pot: 114.2; ERa coact inh: -11.8; MT1-MMP txn act: 1.2; ERb SRC1 inh: -9.3; Smad3 inh: 0.4

Results for Cc1nc2c(sc3nc4c(cc32)COC(C)(C)C4)c(=O)n1CC(=O)NCc1ccco1 ?
Candida biofilm: 10.8; ERa coact pot: 77.9; ERa coact inh: 13.1; MT1-MMP txn act: 0.7; ERb SRC1 inh: 24.1; Smad3 inh: -8.1

Results for O=c1[nH]c2ccc(Cl)cc2c(-c2ccccc2)c1N1CCN(c2ccccn2)CC1 ?
Candida biofilm: 3.8; ERa coact pot: 259.6*[fluorescence artefact?]; ERa coact inh: 12.6; MT1-MMP txn act: 1.1; ERb SRC1 inh: 30.1; Smad3 inh: 0.5

What do the screens show for `Cn1c(=O)c2c(nc(N/N=C/c3ccccc3C(=O)O)n2C)n(C)c1=O`?
Smad3 inh: 9.9

Results for COc1ccc([C@@H](Nc2ncccn2)c2cc3c(cc2O)OCO3)cc1 ?
Smad3 inh: 9.5

How did CCC/C=C(\CCC)C(NC(=O)c1ccco1)c1ccc(C(=O)OC)cc1 (configuration not stated) do in these assays?
MT1-MMP txn act: 1

How did COC(=O)[C@@]1(Cc2ccccc2)[C@H]2c3cc(C(=O)N4CCCC4)n(Cc4ccccn4)c3C[C@H]2CN1C(=O)c1ccccc1 do in these assays?
MT1-MMP txn act: 1.2

How did Cn1ncc2c(Nc3ccc4ccccc4c3)ncnc21 do in these assays?
Candida biofilm: 8.6; ERa coact pot: 112.3; ERa coact inh: 1.8; MT1-MMP txn act: 1.6; ERb SRC1 inh: -0.4; Smad3 inh: 12.8

Source: PubChem
